Experimental data from PubChem BioAssay.
“And” between values parts separate entries of the source, which are not always exact repeats. Equal values may be shown once. The source made the active and inactive calls.

Assays:
[1] = tested on: Plasmodium falciparum Sir2 (PF13_0152, Sir2A); experiment: Plasmodium falciparum Sir2A binding compounds – biochemical, small-molecule microarray, 635 nm fluorescence, primary screen (AID 1098); conditions: fluorescence 635 nm, higher = more signal;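 also: score merges spot fluorescence intensity with its signal-to-noise ratio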
[2] = probe aDKK1 binding to arrayed compounds – biochemical, biotinylated probe, 635/667 nm fluorescence, primary screen (AID 1099); conditions: small-molecule microarray, higher = more signal;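 also: score merges 667nm spot fluorescence with signal to noise across triplicate slides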
[3] = probe aCHRDL2 binding to arrayed compounds – biochemical, biotinylated probe, 635/667 nm fluorescence, primary screen (AID 1100); conditions: small-molecule microarray, higher = more signal
[4] = change in splice reporter luminescence, either direction, cell-based, HEK293, spliceosome inhibition project, primary screen (AID 1101); conditions: HEK293 splicing luciferase reporter, 24 h, higher = more signal, called active from +8 up or from −8 down;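 also: HEK293 cells carrying a splicing-competent luciferase reporter gene; test concentration not given here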
[5] = molecular target: Fibroblast growth factor 10 (Homo sapiens) (UniProt O15520); experiment: compounds binding fibroblast growth factor 10 – biochemical, small-molecule microarray, 635 nm fluorescence, primary screen (AID 1102); conditions: FGF10 binding, fluorescence 635 nm, higher = more signal
Chain of Fibroblast growth factor 10 (Homo sapiens) (O15520 whole entry, looked up): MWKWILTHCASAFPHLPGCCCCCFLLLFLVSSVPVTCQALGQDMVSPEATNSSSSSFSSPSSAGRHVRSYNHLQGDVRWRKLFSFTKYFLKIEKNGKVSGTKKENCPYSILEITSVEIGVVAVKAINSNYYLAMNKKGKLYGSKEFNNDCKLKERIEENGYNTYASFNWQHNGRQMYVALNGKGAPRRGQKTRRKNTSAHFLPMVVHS

[6] = tested on: glycogen synthase kinase-3 (GSK3A per assay name; protocol says GSK3B); experiment: compounds binding glycogen synthase kinase-3 – biochemical, small-molecule microarray, 635 nm fluorescence, GSK3A, primary screen (AID 1103); conditions: fluorescence 635 nm, higher = more signal; also: the record names both GSK3A and GSK3B
[7] = molecular target: Epidermal growth factor receptor (Homo sapiens) (UniProt P00533); experiment: compounds binding epidermal growth factor receptor – biochemical, small-molecule microarray, 635 nm fluorescence, primary screen (AID 1104); conditions: EGFR binding, higher = more signal;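 also: score merges 667 nm emission intensity with spot signal to noise over triplicate slides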
Chain of Epidermal growth factor receptor (Homo sapiens) (P00533 whole entry, looked up): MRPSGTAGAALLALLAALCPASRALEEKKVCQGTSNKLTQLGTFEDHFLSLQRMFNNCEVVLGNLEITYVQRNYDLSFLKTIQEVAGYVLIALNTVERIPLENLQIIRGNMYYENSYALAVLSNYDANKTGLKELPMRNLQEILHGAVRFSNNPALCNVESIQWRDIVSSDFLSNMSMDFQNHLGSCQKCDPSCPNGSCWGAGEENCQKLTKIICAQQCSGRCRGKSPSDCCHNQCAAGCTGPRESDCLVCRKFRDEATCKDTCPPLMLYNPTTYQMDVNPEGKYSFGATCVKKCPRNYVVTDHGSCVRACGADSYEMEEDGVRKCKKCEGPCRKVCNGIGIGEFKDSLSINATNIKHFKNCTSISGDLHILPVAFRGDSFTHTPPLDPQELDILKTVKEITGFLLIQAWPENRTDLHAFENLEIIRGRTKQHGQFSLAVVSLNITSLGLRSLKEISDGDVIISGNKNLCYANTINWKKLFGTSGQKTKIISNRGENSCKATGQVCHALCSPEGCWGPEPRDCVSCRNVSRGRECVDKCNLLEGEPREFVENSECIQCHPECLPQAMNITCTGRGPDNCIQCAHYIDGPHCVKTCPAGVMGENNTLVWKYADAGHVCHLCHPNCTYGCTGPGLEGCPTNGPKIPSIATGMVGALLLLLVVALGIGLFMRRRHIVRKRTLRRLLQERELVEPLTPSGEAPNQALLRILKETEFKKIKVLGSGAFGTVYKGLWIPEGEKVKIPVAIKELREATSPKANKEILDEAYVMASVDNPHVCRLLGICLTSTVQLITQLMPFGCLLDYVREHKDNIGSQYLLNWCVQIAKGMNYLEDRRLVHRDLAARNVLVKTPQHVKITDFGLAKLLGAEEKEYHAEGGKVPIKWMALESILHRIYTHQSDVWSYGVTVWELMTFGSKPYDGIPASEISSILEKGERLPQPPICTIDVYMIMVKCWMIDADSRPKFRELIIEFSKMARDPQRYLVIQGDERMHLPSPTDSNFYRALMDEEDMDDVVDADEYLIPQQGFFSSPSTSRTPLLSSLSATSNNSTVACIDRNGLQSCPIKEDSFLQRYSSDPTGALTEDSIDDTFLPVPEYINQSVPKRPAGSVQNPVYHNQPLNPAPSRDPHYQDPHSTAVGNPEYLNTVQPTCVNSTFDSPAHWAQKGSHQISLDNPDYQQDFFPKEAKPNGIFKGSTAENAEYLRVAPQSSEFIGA

[8] = molecular target: Follistatin-related protein 3 (Homo sapiens) (UniProt O95633); experiment: compounds binding follistatin-related protein 3 – biochemical, small-molecule microarray, 635 nm fluorescence, primary screen (AID 1105); conditions: FSTL3 binding, higher = more signal;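 also: score merges emission near 667 nm and signal to noise per printed spot across three slides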
Chain of Follistatin-related protein 3 (Homo sapiens) (O95633 whole entry, looked up): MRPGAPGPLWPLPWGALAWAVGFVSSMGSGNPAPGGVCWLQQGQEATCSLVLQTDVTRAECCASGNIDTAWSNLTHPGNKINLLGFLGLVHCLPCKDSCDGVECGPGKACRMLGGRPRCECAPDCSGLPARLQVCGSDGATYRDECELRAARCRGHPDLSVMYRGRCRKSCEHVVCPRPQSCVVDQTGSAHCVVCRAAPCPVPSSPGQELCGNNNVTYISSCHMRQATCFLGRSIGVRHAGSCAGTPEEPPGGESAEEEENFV

[9] = molecular target: Dickkopf-related protein 1 (Homo sapiens) (UniProt O94907); experiment: small molecules binding DKK1 protein – biochemical, small-molecule microarray, 635 nm fluorescence scan, primary screen (AID 1106); conditions: higher = more signal;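 also: score merges emission near 667 nm with signal to noise over three replicate slides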
Chain of Dickkopf-related protein 1 (Homo sapiens) (O94907 whole entry, looked up): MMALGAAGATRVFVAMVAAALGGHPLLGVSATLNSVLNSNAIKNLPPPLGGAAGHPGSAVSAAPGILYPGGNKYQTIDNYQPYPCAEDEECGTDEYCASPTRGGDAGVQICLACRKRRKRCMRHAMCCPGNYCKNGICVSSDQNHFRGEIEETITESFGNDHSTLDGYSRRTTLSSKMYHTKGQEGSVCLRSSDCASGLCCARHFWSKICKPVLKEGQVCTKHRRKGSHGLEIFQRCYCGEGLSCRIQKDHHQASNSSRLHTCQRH

[10] = tested on: Inhibin beta A chain (activin A); experiment: small molecules binding activin A – biochemical, small-molecule microarray, 635 nm fluorescence scan, primary screen (AID 1107); conditions: INHBA, higher = more signal;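 also: mouse activin A protein probed at 4.33 µg/mL on printed slides; score merges bound-protein fluorescence near 667 nm with spot signal-to-noise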
[11] = tested on: Human papillomavirus type 1a protein E7 (residues 44-93); experiment: small molecules binding HPV E7 44-93 – biochemical, small-molecule microarray, residues 44-93, 635 nm fluorescence, primary screen (AID 1108); conditions: fluorescence 635 nm, higher = more signal;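 also: E7 fragment applied at 1 µg/mL in TBST for 1 h at 4 C; score combines spot fluorescence with its signal to noise ratio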
[12] = hepatitis C replication reporter changes, two-sided – Huh7 cells, luciferase reporter, HCV replication inhibitor project, primary screen (AID 1109); conditions: Huh7 HCV replicon luciferase reporter, 48 h; higher = more signal;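 also: huh7 hepatoma cells harbouring a luciferase neomycin HCV replicon reporter; luciferase luminescence as measure of HCV replicon replication; test concentration not given here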
[13] = molecular target: Left-right determination factor 2 (Homo sapiens) (UniProt O00292); experiment: small molecules binding LEFTY2 protein – biochemical, small-molecule microarray, 635 nm fluorescence scan, primary screen (AID 1110); conditions: higher = more signal
Chain of Left-right determination factor 2 (Homo sapiens) (O00292 whole entry, looked up): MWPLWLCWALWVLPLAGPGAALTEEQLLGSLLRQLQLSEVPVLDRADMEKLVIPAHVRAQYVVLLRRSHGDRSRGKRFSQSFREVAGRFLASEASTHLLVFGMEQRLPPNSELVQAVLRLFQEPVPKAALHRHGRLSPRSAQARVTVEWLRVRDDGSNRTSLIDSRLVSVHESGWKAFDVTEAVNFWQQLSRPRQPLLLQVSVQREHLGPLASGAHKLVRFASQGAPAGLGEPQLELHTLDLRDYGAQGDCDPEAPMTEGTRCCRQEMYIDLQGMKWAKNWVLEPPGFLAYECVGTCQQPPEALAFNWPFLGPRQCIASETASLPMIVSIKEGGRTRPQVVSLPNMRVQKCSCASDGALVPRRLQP

[14] = molecular target: Calmodulin-1 (Homo sapiens) (UniProt P0DP23); experiment: small molecules binding calmodulin-1 with EGTA – biochemical, small-molecule microarray, Cy5-labelled CALM1, profiling panel (AID 1111); conditions: Cy5-CALM1 binding fluorescence, higher = more signal;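 also: labelled calmodulin applied in Tris saline Tween buffer holding calcium plus EGTA and DTT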
[15] = molecular target: Calmodulin-1 (Homo sapiens) (UniProt P0DP23); experiment: small molecules binding Ca-loaded calmodulin-1 – biochemical, small-molecule microarray, Cy5-labelled CALM1, plus calcium, artefact control for SMM control-protein annotation, profiling panel (AID 1112); conditions: Cy5-CALM1 binding fluorescence, higher = more signal;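 also: score merges spot fluorescence with signal to noise from triplicate slides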
[16] = probe aWnt5a binding to arrayed compounds – biochemical, biotinylated probe, 635/667 nm fluorescence, primary screen (AID 1113); conditions: small-molecule microarray, higher = more signal;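 also: score merges 667 nm fluorescence intensity with signal-to-noise per printed feature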
[17] = probe aShh binding to arrayed compounds – biochemical, biotinylated probe, 635/667 nm fluorescence, primary screen (AID 1114); conditions: small-molecule microarray, higher = more signal;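 also: probe is biotin-labelled aShh protein from a stem cell growth factor screen; measures binding of labelled protein to compounds printed on the slide; score merges feature fluorescence at 667 nm with signal-to-noise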
[18] = probe aNog binding to arrayed compounds – biochemical, biotinylated probe, 635/667 nm fluorescence, primary screen (AID 1115); conditions: small-molecule microarray, higher = more signal;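 also: probe is biotinylated aNog protein used at 0.15 µg/mL for 1 h at 4 C; z-score combines 667 nm fluorescence of each spot with its signal to noise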
[19] = molecular target: Torsin-1A-interacting protein 1 (Homo sapiens) (UniProt Q5JTV8); experiment: compound microarray binding of lysate hLAP1 – cell lysate, small-molecule microarray, COS7 lysate, 635/667 nm fluorescence, primary screen (AID 1116); conditions: 635 nm fluorescence, higher = more signal
Chain of Torsin-1A-interacting protein 1 (Homo sapiens) (Q5JTV8 whole entry, looked up): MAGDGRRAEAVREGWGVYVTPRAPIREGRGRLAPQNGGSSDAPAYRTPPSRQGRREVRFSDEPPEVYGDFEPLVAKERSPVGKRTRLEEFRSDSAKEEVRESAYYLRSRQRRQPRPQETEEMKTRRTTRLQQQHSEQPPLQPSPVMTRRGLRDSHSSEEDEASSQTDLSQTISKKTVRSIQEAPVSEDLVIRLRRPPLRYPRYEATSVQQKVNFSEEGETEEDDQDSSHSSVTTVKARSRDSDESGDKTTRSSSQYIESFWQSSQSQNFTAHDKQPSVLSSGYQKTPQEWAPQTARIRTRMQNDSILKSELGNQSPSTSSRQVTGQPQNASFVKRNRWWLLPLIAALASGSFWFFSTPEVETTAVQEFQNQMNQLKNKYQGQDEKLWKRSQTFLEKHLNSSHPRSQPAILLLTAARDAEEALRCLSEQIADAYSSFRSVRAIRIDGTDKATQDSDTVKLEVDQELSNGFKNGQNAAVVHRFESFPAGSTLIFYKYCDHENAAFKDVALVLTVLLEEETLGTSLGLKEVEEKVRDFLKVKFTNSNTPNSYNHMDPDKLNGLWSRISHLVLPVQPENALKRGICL

[20] = molecular target: Alpha-bungarotoxin (Bungarus multicinctus) (UniProt P60615); experiment: compounds binding labelled alpha-BTX control protein – biochemical, small-molecule microarray, Alexa647 label, 635/667 nm fluorescence, artefact control for SMM control protein annotation, profiling panel (AID 1117); conditions: alpha-BTX-A647 binding fluorescence, higher = more signal
Chain of Alpha-bungarotoxin (Bungarus multicinctus) (P60615 whole entry, looked up): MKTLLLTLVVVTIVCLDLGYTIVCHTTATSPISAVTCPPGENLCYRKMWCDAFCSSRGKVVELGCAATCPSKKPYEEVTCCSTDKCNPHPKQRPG

SMILES	composite z-score [1]	composite z-score [2]	composite z-score [3]	z-score [4]	composite z-score [5]	composite z-score [6]	composite z-score [7]	composite z-score [8]	composite z-score [9]	composite z-score [10]	composite z-score [11]	z-score [12]	composite z-score [13]	composite z-score [14]	composite z-score [15]	composite z-score [16]	composite z-score [17]	composite z-score [18]	composite z-score [19]	composite z-score [20]
Cc1ccc(S(=O)(=O)N[C@H]2COC(=O)[C@@H](Cc3ccccc3)NC(=O)[C@@H](C)COC(=O)CC=C[C@@H]2C)cc1	-0.218 and 0.304	-0.483 and -0.332	-0.803 and -0.645	0.565 (inactive) and -0.0193 (inactive)	0.117 and 0.435	-0.0808 and -0.0049	0.513 and 0.282	0.87 and 0.533	0.871 and 0.895	0.657 and 0.0736	-1.28 and 0.123	1.41 and -1.89	0.839 and 0.546	-0.233 and -0.354	-0.372 and -0.879	-0.1 and -0.0912	0.0494 and -0.138	-0.122 and -0.038	0.15 and -0.0849	0.423 and -0.1
C=CCN(CCCCC)C(=O)C1N(c2c(Cl)cccc2CO)C(=O)C2C(C(=O)O)C3C=CC21O3 (stereo not given)	-0.116 and 0.397	0.784 and 0.13	0.479 and 1.12	-0.282 (inactive) and -0.455 (inactive)	-1.35 and -1.3	-0.607 and -1.18	-3.02 and -1.91	-2.09 and -2.23	-2.91 and -2.56	-1.96 and -1.99	-0.495 and -1.04	-1.62 and -0.992	-1.3 and -3.32	-0.522 and -1.03	0.639 and 0.545	-0.292 and -0.23	-0.214 and -0.262	0.0029 and 0.0473	0.443 and -0.697	-1.91 and -1.04
COC(=O)C1=C(C)N(Cc2ccccc2)C2=C(C(C)=O)C[C@@](O)(C(=O)OC)C(=O)N2[C@@H]1c1ccccc1	1.58 and 0.326	-0.301 and -0.205	-0.764 and -0.229	-0.805 (inactive) and -0.873 (inactive)	0.988 and 0.0571	0.74 and -0.0162	0.381 and 0.348	0.869 and 0.521	0.801 and 0.478	0.522 and 1.28	0.594 and -0.54	-0.347 and 1.11	0.85 and 0.187	-1 and -0.501	-1.13 and -0.338	-0.0512 and -0.18	0.0465 and 0.0121	0.127 and -0.247	0.974 and -0.069	-0.634 and 0.42
C=CCN(CCCCC)C(=O)C1N(c2ccc(CCO)cc2)C(=O)C2C(C(=O)O)C3C=CC21O3 (stereo not given)	0.122 and -0.0398	-0.244 and -0.184	0.976 and 0.99	-0.296 (inactive) and 0.494 (inactive)	-1.01 and -1.64	-1.29 and -1.34	-1.23 and -1.1	-0.937 and -1.43	-1.6 and -1.19	-1.49 and -1.34	-0.351 and -0.928	0.471 and -0.235	-2.25 and -3.05	-1.51 and -0.989	-0.455 and -0.143	-0.23 and -0.316	-0.0769 and -0.0866	-0.387 and -0.332	0.143 and 0.422	-2.97 and -1.37
C=CC[C@@H](O)c1ccc(OCCO)cc1	0.153 and 0.572	-0.458 and -0.292	0.644 and 0.889	-1.87 (inactive) and -2.09 (inactive)	-0.906 and -0.929	0.512 and -0.567	-0.798 and -1.61	0.132 and -0.565	-0.751 and -1.58	-0.911 and -1.46	-1.68 and -0.85	1.71 and 1.54	-0.301 and -1.81	-1 and -1.27	-0.166 and -0.74	-0.184 and -0.247	-0.138 and -0.0626	-0.435 and -0.201	0.141 and -0.598	-0.416 and 1.32
